Measurements taken from the supplement of paper PMC8728848.
The full list was thinned out, with the strongest signals kept by preference.

Experiments:
Test in all cases: glycan array binding signal (z-score within array); higher = stronger binding
Settings in all cases: glycan notation: IUPAC condensed, linker removed
[1] = biological target: Fuc(a1-2)Gal(b1-4)GlcNAc(b1-2)Man
Outline: (§1)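 Glycan array binding is given as a within-array Z-score, which can be read as non-binding when negative. The arrays, 3228 of them, came from the Consortium for Functional Glycomics database and were retained only where the protein sequence was available. Z-scores were averaged across arrays of the same protein sequence at different concentrations or buffers and across linkers.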

[2] = biological target: Fuc(a1-2)Gal(b1-4)GlcNAc(b1-2)Man(a1-3)[Fuc(a1-2)Gal(b1-4)GlcNAc(b1-2)Man(a1-6)]Man(b1-4)GlcNAc(b1-4)GlcNAc
Outline: as §1

[3] = biological target: Fuc(a1-2)[Gal(a1-3)]Gal(b1-4)GlcNAc(b1-3)GalNAc
Outline: as §1

[4] = biological target: Fuc(a1-2)[Gal(a1-3)]Gal(b1-4)GlcNAc(b1-6)GalNAc
Outline: as §1

[5] = biological target: Fuc(a1-2)[GalNAc(a1-3)]Gal(b1-4)GlcNAc(b1-2)Man(a1-3)[Fuc(a1-2)[GalNAc(a1-3)]Gal(b1-4)GlcNAc(b1-2)Man(a1-6)]Man(b1-4)GlcNAc(b1-4)GlcNAc
Outline: as §1

[6] = biological target: Fuc(a1-3)[Gal(b1-4)]GlcNAc(b1-6)[Gal(b1-3)GlcNAc(b1-3)]Gal(b1-4)Glc
Outline: as §1

[7] = biological target: Fuc(a1-3)[Gal(b1-4)]GlcNAc6S
Outline: as §1

[8] = biological target: Gal(a1-3)Gal(b1-3)GlcNAc(b1-6)GalNAc
Outline: as §1

[9] = biological target: Gal(a1-3)[Gal(a1-4)]Gal(b1-4)GlcNAc
Outline: as §1

Gal(b1-3)GalNAc = biological target: Gal(b1-3)GalNAc
Outline: as §1

[10] = biological target: Gal(b1-3)GlcNAc(b1-2)[Gal(b1-3)GlcNAc(b1-6)]Man(a1-6)[Gal(b1-3)GlcNAc(b1-2)Man(a1-3)]Man(b1-4)GlcNAc(b1-4)GlcNAc
Outline: as §1

[11] = biological target: Gal(b1-3)GlcNAc(b1-3)Gal(b1-4)Glc
Outline: as §1

[12] = biological target: Gal(b1-4)GlcNAc(b1-2)Man(a1-3)Man(b1-4)GlcNAc(b1-4)GlcNAc
Outline: as §1

[13] = biological target: Gal(b1-4)GlcNAc(b1-2)Man(a1-3)[GlcNAc(b1-4)][Gal(b1-4)GlcNAc(b1-2)Man(a1-6)]Man(b1-4)GlcNAc(b1-4)GlcNAc
Outline: as §1

[14] = biological target: Gal(b1-4)GlcNAc(b1-3)Gal(b1-4)GlcNAc(b1-3)Gal(b1-4)GlcNAc(b1-3)Gal(b1-4)GlcNAc(b1-2)Man(a1-3)[Gal(b1-4)GlcNAc(b1-3)Gal(b1-4)GlcNAc(b1-3)Gal(b1-4)GlcNAc(b1-3)Gal(b1-4)GlcNAc(b1-2)Man(a1-6)]Man(b1-4)GlcNAc(b1-4)GlcNAc
Outline: as §1

[15] = biological target: Gal(b1-4)GlcNAc(b1-3)Gal(b1-4)GlcNAc(b1-3)[Gal(b1-4)GlcNAc(b1-3)Gal(b1-4)GlcNAc(b1-6)]GalNAc
Outline: as §1

[16] = biological target: Gal3S(b1-4)[Fuc(a1-3)]Glc6S
Outline: as §1

[17] = biological target: GalNAc(b1-3)Gal(a1-6)Gal(b1-4)Glc
Outline: as §1

GalNAc3S(b1-4)GlcNAc = biological target: GalNAc3S(b1-4)GlcNAc
Outline: as §1

GlcA(b1-3)GlcNAc = biological target: GlcA(b1-3)GlcNAc
Outline: as §1

[18] = biological target: GlcNAc(a1-3)Gal(b1-4)GlcNAc
Outline: as §1

[19] = biological target: GlcNAc(a1-4)Gal(b1-4)GlcNAc(b1-3)Gal(b1-4)[Fuc(a1-3)]GlcNAc(b1-3)Gal(b1-4)[Fuc(a1-3)]GlcNAc
Outline: as §1

[20] = biological target: GlcNAc(b1-2)[GlcNAc(b1-4)]Man(a1-3)[GlcNAc(b1-4)][GlcNAc(b1-2)[GlcNAc(b1-6)]Man(a1-6)]Man(b1-4)GlcNAc(b1-4)[Fuc(a1-6)]GlcNAc
Outline: as §1

GlcNAc(b1-3)Fuc = biological target: GlcNAc(b1-3)Fuc
Outline: as §1

[21] = biological target: GlcNAc(b1-3)Gal(b1-3)GalNAc
Outline: as §1

[22] = biological target: GlcNAc(b1-3)Gal(b1-4)GlcNAc(b1-3)Gal(b1-4)GlcNAc(b1-3)GalNAc
Outline: as §1

GlcNAc(b1-4)GlcNAc = biological target: GlcNAc(b1-4)GlcNAc
Outline: as §1

[23] = biological target: GlcNAc6S(b1-3)Gal(b1-4)GlcNAc
Outline: as §1

Man(b1-4)GlcNAc = biological target: Man(b1-4)GlcNAc
Outline: as §1

[24] = biological target: Neu5Ac(a2-3)Gal(b1-3)GalNAc(b1-4)[Neu5Ac(a2-8)Neu5Ac(a2-3)]Gal(b1-4)Glc
Outline: as §1

[25] = biological target: Neu5Ac(a2-3)Gal(b1-3)[Neu5Ac(a2-6)]GlcNAc(b1-3)[Fuc(a1-3)[Gal(b1-4)]GlcNAc(b1-6)]Gal(b1-4)Glc
Outline: as §1

[26] = biological target: Neu5Ac(a2-3)Gal(b1-3)]Neu5Ac(a2-3)Gal(b1-4)]GlcNAc
Outline: as §1

[27] = biological target: Neu5Ac(a2-3)Gal(b1-4)[Fuc(a1-3)]GlcNAc(b1-3)Gal
Outline: as §1

[28] = biological target: Neu5Ac(a2-6)Gal(b1-4)GlcNAc(b1-2)Man(a1-6)[Gal(b1-4)GlcNAc(b1-2)Man(a1-3)]Man(b1-4)GlcNAc(b1-4)GlcNAc
Outline: as §1

[29] = biological target: Neu5Ac(a2-6)Gal(b1-4)GlcNAc(b1-2)Man(a1-6)[Man(a1-3)]Man(b1-4)GlcNAc(b1-4)GlcNAc
Outline: as §1

[30] = biological target: Neu5Ac(a2-6)Gal(b1-4)GlcNAc(b1-3)Gal(b1-4)GlcNAc(b1-3)Gal(b1-4)GlcNAc(b1-2)Man(a1-3)[Neu5Ac(a2-6)Gal(b1-4)GlcNAc(b1-3)Gal(b1-4)GlcNAc(b1-3)Gal(b1-4)GlcNAc(b1-2)Man(a1-6)]GalNAc
Outline: as §1

[31] = biological target: Neu5Ac(a2-8)Neu5Ac(a2-3)Gal(b1-4)Glc
Outline: as §1

[32] = biological target: Neu5Ac(a2-8)Neu5Ac(a2-3)Gal(b1-4)GlcNAc
Outline: as §1

[33] = biological target: Neu5Ac(a2-8)Neu5Ac(a2-8)Neu5Ac(a2-8)Neu5Ac(a2-3)[GalNAc(b1-4)]Gal(b1-4)Glc
Outline: as §1

[34] = biological target: GlcNAc(a1-4)Gal(b1-3)GlcNAc
Outline: as §1

[35] = biological target: GlcNAc(b1-2)Man(a1-3)[GlcNAc(b1-4)][GlcNAc(b1-2)Man(a1-6)]Man(b1-4)GlcNAc(b1-4)[Fuc(a1-6)]GlcNAc
Outline: as §1

[36] = biological target: GlcNAc(b1-3)Gal(b1-4)GlcNAc
Outline: as §1

[37] = biological target: GlcNAc(b1-3)Gal(b1-4)GlcNAc(b1-6)[GlcNAc(b1-3)Gal(b1-3)]GalNAc
Outline: as §1

[38] = biological target: GlcNAc(b1-3)[GlcNAc(b1-6)]GalNAc
Outline: as §1

GlcNAc(b1-6)GalNAc = biological target: GlcNAc(b1-6)GalNAc
Outline: as §1

[39] = biological target: Kdn(a2-3)Gal(b1-4)[Fuc(a1-3)]GlcNAc
Outline: as §1

[40] = biological target: Neu5Ac(a2-3)Gal(b1-4)GlcNAc(b1-3)Gal(b1-4)GlcNAc(b1-3)Gal(b1-4)GlcNAc(b1-2)Man(a1-3)[Neu5Ac(a2-3)Gal(b1-4)GlcNAc(b1-3)Gal(b1-4)GlcNAc(b1-3)Gal(b1-4)GlcNAc(b1-2)Man(a1-6)]GalNAc
Outline: as §1

[41] = biological target: Neu5Ac(a2-3)Gal(b1-4)GlcNAc(b1-3)Gal(b1-4)GlcNAc(b1-3)GalNAc
Outline: as §1

[42] = biological target: Neu5Ac(a2-3)Gal(b1-4)[Fuc(a1-3)]GlcNAc(b1-2)Man
Outline: as §1

[43] = biological target: Neu5Ac(a2-6)Gal(b1-4)GlcNAc(b1-2)Man(a1-3)[GlcNAc(b1-2)Man(a1-6)]Man(b1-4)GlcNAc(b1-4)GlcNAc
Outline: as §1

[44] = biological target: Neu5Ac(a2-6)Gal(b1-4)GlcNAc(b1-2)Man(a1-3)[GlcNAc(b1-4)][Neu5Ac(a2-6)Gal(b1-4)GlcNAc(b1-2)Man(a1-6)]Man(b1-4)GlcNAc(b1-4)GlcNAc
Outline: as §1

[45] = biological target: Neu5Ac(a2-6)Gal(b1-4)GlcNAc(b1-2)Man(a1-3)[Neu5Ac(a2-3)Gal(b1-4)GlcNAc(b1-2)Man(a1-6)]Man(b1-4)GlcNAc(b1-4)GlcNAc
Outline: as §1

[46] = biological target: Neu5Ac9Ac(a2-3)Gal(b1-4)GlcNAc
Outline: as §1

[47] = biological target: Neu5Gc(a2-3)Gal(b1-4)[Fuc(a1-4)]GlcNAc
Outline: as §1

B1: FGFR2-Fc (protein)
chain: MVNVTDAISSGDDEDDTDGAEDFVSENSNNKRAPYWTNTEKMEKRLHAVPAANTVKFRCPAGGNPMPTMRWLKNGKEFKQEHRIGGYKVRNQHWSLIMESVVPSDKGNYTCVVENEYGSINHTYHLDVVERSPHRPILQAGLPANASTVVGGDVEFVCKVYSDAQPHIQWIKHVEKNGSKYGPDGLPYLKVLKHSGINSSNAEVLALFNVTEADAGEYICKVSNYIGQANQSAWLTVLPKQQAPGREKEITASPDYLETRPLEQKLISEEDLAANDILDYKDDDDKV
glycan array binding signal (z-score) [1]: 0.252
glycan array binding signal (z-score) [2]: -0.068
glycan array binding signal (z-score) [3]: 0.523
glycan array binding signal (z-score) [4]: -0.635
glycan array binding signal (z-score) [5]: 0.034
glycan array binding signal (z-score) [6]: -0.327
glycan array binding signal (z-score) [7]: 1.73
glycan array binding signal (z-score) [8]: -0.722
glycan array binding signal (z-score) [9]: 0.989
glycan array binding signal (z-score) (Gal(b1-3)GalNAc): 0.236
glycan array binding signal (z-score) [10]: 0.991
glycan array binding signal (z-score) [11]: -0.488
glycan array binding signal (z-score) [12]: -0.054
glycan array binding signal (z-score) [13]: -0.552
glycan array binding signal (z-score) [14]: 1.4
glycan array binding signal (z-score) [15]: 0.9
glycan array binding signal (z-score) [16]: 1.35
glycan array binding signal (z-score) [17]: -0.126
glycan array binding signal (z-score) (GalNAc3S(b1-4)GlcNAc): -0.098
glycan array binding signal (z-score) (GlcA(b1-3)GlcNAc): -0.356
glycan array binding signal (z-score) [18]: 22.2
glycan array binding signal (z-score) [19]: 1.49
glycan array binding signal (z-score) [20]: 0.045
glycan array binding signal (z-score) (GlcNAc(b1-3)Fuc): 0.448
glycan array binding signal (z-score) [21]: -0.02
glycan array binding signal (z-score) [22]: 0.549
glycan array binding signal (z-score) (GlcNAc(b1-4)GlcNAc): -0.264
glycan array binding signal (z-score) [23]: 0.175
glycan array binding signal (z-score) (Man(b1-4)GlcNAc): 0.038
glycan array binding signal (z-score) [24]: -0.349
glycan array binding signal (z-score) [25]: 0.595
glycan array binding signal (z-score) [26]: -0.115
glycan array binding signal (z-score) [27]: 1.09
glycan array binding signal (z-score) [28]: 0.258
glycan array binding signal (z-score) [29]: -0.126
glycan array binding signal (z-score) [30]: 1.17
glycan array binding signal (z-score) [31]: -0.492
glycan array binding signal (z-score) [32]: -0.139
glycan array binding signal (z-score) [33]: 0.963

B2: MGL1 (Mus musculus), P49300 (protein)
chain: MIYENLQNSRIEEKTQEPGKAPSQSFLWRILSWTHLLLFSLGLSLLLLVVVSVIGSQNSQLRRDLGTLRATLDNTTSKIKAEFQSLDSRADSFEKGISSLKVDVEDHRQELQAGRDLSQKVTSLESTVEKREQALKTDLSDLTDHVQQLRKDLKALTCQLANLKNNGSEVACCPLHWTEHEGSCYWFSESEKSWPEADKYCRLENSHLVVVNSLEEQNFLQNRLANVVSWIGLTDQNGPWRWVDGTDFEKGFKNWAPLQPDNWFGHGLGGGEDCAHITTGGPWNDDVCQRTFRWICEMKLAKES
glycan array binding signal (z-score) [34]: 0.26
glycan array binding signal (z-score) [35]: 0.417
glycan array binding signal (z-score) [36]: 0.138
glycan array binding signal (z-score) [37]: -0.907
glycan array binding signal (z-score) [38]: -0.368
glycan array binding signal (z-score) (GlcNAc(b1-6)GalNAc): 0.042
glycan array binding signal (z-score) [39]: 0.025
glycan array binding signal (z-score) [40]: 3.39
glycan array binding signal (z-score) [41]: -0.308
glycan array binding signal (z-score) [42]: -0.66
glycan array binding signal (z-score) [43]: -0.089
glycan array binding signal (z-score) [44]: -0.48
glycan array binding signal (z-score) [45]: -0.988
glycan array binding signal (z-score) [46]: -0.495
glycan array binding signal (z-score) [47]: -0.153
